Rows were chosen to be rich in hits. Some 1.5% of all compounds tested hit in one or more screens of this group.
STK33 inh – inhibitors of purified STK33 kinase, primary screen, biochemical, ADP-Glo luminescence, homogeneous, cell-free. MBP phosphorylation. inhibition, % at 10 µM. 320,000 tested, 0.073% active;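 active means inhibition at or above 25%, using the most active replicate where run in duplicate; inactive means inhibition below 25%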
Target sequence (Q9BYT3 whole entry, looked up): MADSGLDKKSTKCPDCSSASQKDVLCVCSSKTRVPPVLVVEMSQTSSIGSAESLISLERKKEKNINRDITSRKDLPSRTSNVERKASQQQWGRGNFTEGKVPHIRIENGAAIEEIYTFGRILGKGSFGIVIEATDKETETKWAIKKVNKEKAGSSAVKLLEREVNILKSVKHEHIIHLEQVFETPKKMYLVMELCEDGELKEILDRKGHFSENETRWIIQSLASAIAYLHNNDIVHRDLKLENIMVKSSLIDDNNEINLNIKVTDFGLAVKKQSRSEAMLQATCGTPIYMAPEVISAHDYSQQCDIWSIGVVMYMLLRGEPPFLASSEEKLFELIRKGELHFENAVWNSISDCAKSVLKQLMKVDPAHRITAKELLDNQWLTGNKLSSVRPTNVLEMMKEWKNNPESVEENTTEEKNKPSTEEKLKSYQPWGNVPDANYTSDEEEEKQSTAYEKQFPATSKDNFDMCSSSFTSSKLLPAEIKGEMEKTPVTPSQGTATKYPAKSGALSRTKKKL
HIF activator – HIF pathway transcriptional activators, primary screen, cell-based, U2OS HRE-luciferase, luminescence; U2OS HRE-luciferase reporter; normalized: DMSO 0%, desferrioxamine 100%; activation, % at 7.5 µM (by protocol); 300,000 tested, 0.32% active; AID 1910, 2009;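 active means mean activation of at least 10% of the iron chelator positive control signal, with at least half of replicates also reaching 10%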
DYRK1A inh – rat Dyrk1A kinase inhibitors, primary screen, biochemical, single point, plate reader; 310,000 tested, 0.43% active; ADP-Glo luminescence, NFATc1 peptide; Dual specificity tyrosine-phosphorylation-regulated kinase 1A (Rattus norvegicus), Q63470; inhibition, % at 12.5 µM; in the data active means inhibition above about 50%;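 further: plate controls were vehicle with enzyme for no effect and no enzyme for full effect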
PP1 inh – PP1-alpha phosphatase inhibitors, primary screen, counter-screen for PP5 inhibitor project, biochemical, fluorescence, OMFP substrate, single point; inhibition, % at 6.7 µM; Serine/threonine-protein phosphatase PP1-alpha catalytic subunit (Homo sapiens), P62136; 320,000 tested, 0.9% active; purified PP1alpha;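 active means inhibition above the mean inhibition of all tested compounds plus 3 SD, computed separately for each screening campaign, cut at about 15% in these data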
PP5 primary – PP5 phosphatase inhibitors, primary screen, biochemical, fluorescence; Serine/threonine-protein phosphatase 5 (Homo sapiens), P53041; purified PP5c, OMFP substrate fluorescence; inhibition, % at 6.7 µM; 320,000 tested, 0.18% active;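 active means inhibition above the campaign's mean inhibition across all tested compounds plus 3 SD, cut at about 9.5% in these data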;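 further: 0% = DMSO only and 100% = 100 µM cantharidin control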
PP1 inh confirm – PP1 phosphatase inhibitors, confirmation, biochemical, fluorescence, OMFP substrate, triplicate. shares compounds with PP1 inh. purified PP1alpha. 1,900 tested, 52% active. inhibition, % at 6.7 µM;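 active means mean PP1 inhibition above a set limit taken from the earlier primary screen, cut at about 15% in these data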
PP5 counter – PP5 phosphatase inhibition by PP1 hits, confirmation, counter-screen for PP1 inhibitor project, biochemical, fluorescence, triplicate. shares compounds with PP1 inh. purified PP5c, OMFP fluorescence. 1,900 tested, 4% active. AID 2360, 2010. inhibition, % at 6.7 µM;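 active means mean PP5 inhibition over triplicate wells above about 9.5% taken from the earlier PP1 screen, limit read from the data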
* marks the source's active call; other numbers are inactive results; · = not tested or not shown.

SMILES | STK33 inh | HIF activator | DYRK1A inh | PP1 inh | PP5 primary | PP1 inh confirm | PP5 counter
COc1ccc(COC(=O)CN2C(=O)NC3(CCCC3)C2=O)cc1F | -1 | -1 | -3 | 34* | 0 | -3 | -3
Cc1cccc2sc(NNC(=O)c3ccc(S(=O)(=O)N4CC(C)CC(C)C4)cc3)nc12 (stereo not drawn) | 0 | 6 | 5 | 23* | 3 | 19* | 0
COc1cccc(-c2cc(N)nn2C(=O)Nc2ccc(Cl)cc2)c1 | -1 | 2 | 1 | 23* | 3 | 17* | 7
Cc1c(O)ccc2c(CC(=O)N[C@@H](Cc3ccc(O)cc3)C(=O)O)cc(=O)oc12 | 0 | 1 | 14 | · | · | · | ·
CCn1nc([N+](=O)[O-])c(C(C#N)c2nc3cc(C(F)(F)F)ccc3s2)c(Cl)c1=O (stereo not drawn) | 0 | 0 | 9 | 22* | 7 | 22* | 5
O=C(Nc1nnc(-c2cccs2)o1)c1cccc(C(F)(F)F)c1 | -2 | 0 | 5 | 20* | 3 | 18* | 1
Cc1c(CCOC(=O)C23CC4CC(CC(C)(C4)C2)C3)sc[n+]1CC(=O)c1ccccc1 | 1 | 0 | 10 | 20* | 0 | -7 | -5
Cc1cc(C)c(C(=O)OCc2csc(CC(=O)Nc3ccccc3C)n2)c(C)c1 | -2 | -1 | 5 | 20* | 4 | 1 | 0
C=CCc1c(C)nc(SC)nc1Nc1ccc(C(C)=O)cc1 | -1 | 1 | 14 | 4 | -2 | · | ·
COc1ccc(OC)c(NS(=O)(=O)c2ccc(NC(=O)c3ccc(NS(C)(=O)=O)cc3)cc2)c1 | 0 | -16 | -3 | -1 | 3 | · | ·
CCCOc1ccc(/C(O)=C2\C(=O)C(=O)N(c3ccccn3)C2c2ccccc2F)cc1C (stereo not drawn) | -1 | 2 | 3 | 24* | 1 | 26* | 0
COC(=O)C(C)Oc1ccc(-c2nccc(-c3cccs3)n2)cc1 (stereo not drawn) | 1 | 1 | 23 | -2 | 3 | · | ·
CCOc1ccc(C2C(C(=O)c3ccco3)=C(O)C(=O)N2CCCn2ccnc2)cc1OC (stereo not drawn) | 0 | 1 | 3 | -2 | 1 | · | ·
O=C(COc1cccnc1[N+](=O)[O-])NCCc1ccccc1 | -1 | 0 | -7 | -4 | -2 | · | ·
COc1ccccc1-c1cc(-c2ccccc2)nc(SC(C(N)=O)c2ccccc2)c1C#N (stereo not drawn) | -2 | -3 | -3 | 19* | 2 | 27* | -6
CCOC(=O)c1csc(N/N=C2\CCc3ccccc32)n1 | 0 | -1 | 3 | 19* | 3 | 17* | -1
COc1ccc(C(=O)N/N=C/c2ccccc2OC(=O)c2ccccc2)cc1 | 0 | 6 | 2 | 3 | 5 | · | ·
Cc1ccc(NC(=O)Cn2nc(C(=O)Nc3ccc(C)cc3)ccc2=O)cc1 | 1 | 0 | -7 | 21* | 1 | 22* | -3
Nc1nc(N)c2cc(Sc3ccc4ccccc4c3)ccc2n1 | -1 | -2 | · | 23* | 0 | 11 | 0
CC1=C(C(=O)OC(C)C)C(c2cncc(-c3ccc(F)cc3)c2)C(C#N)=C(N)O1 (stereo not drawn) | 1 | -1 | -2 | 2 | 1 | · | ·
CCCCn1c(SCC(=O)NC(=O)Cc2ccccc2)nc2ccccc2c1=O | 1 | · | 3 | -1 | 1 | · | ·
CCOc1ccc(/C=N/Nc2cc(C)nc(N3CCOCC3)n2)cc1 | -2 | 3 | 3 | 0 | 1 | · | ·
COc1ccc(OC)c(S(=O)(=O)NCC(=O)NC2CCCc3ccccc32)c1 (stereo not drawn) | · | · | -5 | · | · | · | ·
